# Measured values reported in the supplement of paper PMC4466140.
# B1: unnamed (peptide)
# chain: RKQRSIPLSPIVPES
# B2: unnamed (peptide)
# chain: EAEEAAPQLPSRSSA
# Experiments:
# Experiment in all cases: SPOT peptide array binding signal intensity (averaged, normalized) (arbitrary units (background-subtracted, floor 0; scale differs between SH3 domains)); higher = stronger binding of the SH3 domain to the peptide
# AgAbp1 = target: AgAbp1
# Method in brief: (§1)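 The binding signal is the normalized, background-subtracted spot intensity averaged over replicates; its arbitrary units differ between domains. It was obtained by incubating 10 μg/ml GST-fused SH3 domains from four yeast species overnight at 4°C in TBS-based blocking buffer on cellulose membranes with synthetic 15-mer peptides, cysteines replaced by serines, then detecting with anti-GST antibody, HRP anti-mouse secondary and luminol.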
# AgBbc1 = target: AgBbc1
# Method in brief: as §1
# AgBem1-D1 = target: AgBem1-D1
# Method in brief: as §1
# AgBzz1-D1 = target: AgBzz1-D1
# Method in brief: as §1
# AgBzz1-D2 = target: AgBzz1-D2
# Method in brief: as §1
# AgCyk3 = target: AgCyk3
# Method in brief: as §1
# AgFus1 = target: AgFus1
# Method in brief: as §1
# AgHof1 = target: AgHof1
# Method in brief: as §1
# AgHse1 = target: AgHse1
# Method in brief: as §1
# AgLsb1 = target: AgLsb1
# Method in brief: as §1
# AgLsb4 = target: AgLsb4
# Method in brief: as §1
# AgMyo5 = target: AgMyo5
# Method in brief: as §1
# AgNbp2 = target: AgNbp2
# Method in brief: as §1
# AgRvs167 = target: AgRvs167
# Method in brief: as §1
# AgSho1 = target: AgSho1
# Method in brief: as §1
# AgSla1-D1-D2 = target: AgSla1-D1-D2
# Method in brief: as §1
# AgSla1-D3 = target: AgSla1-D3
# Method in brief: as §1
# CaAbp1-D1 = target: CaAbp1-D1
# Method in brief: as §1
# CaAbp1-D2 = target: CaAbp1-D2
# Method in brief: as §1
# CaBbc1 = target: CaBbc1
# Method in brief: as §1
# CaBem1-D1 = target: CaBem1-D1
# Method in brief: as §1
# CaBzz1-D1 = target: CaBzz1-D1
# Method in brief: as §1
# CaBzz1-D2 = target: CaBzz1-D2
# Method in brief: as §1
# CaCyk3 = target: CaCyk3
# Method in brief: as §1
# CaFus1 = target: CaFus1
# Method in brief: as §1
# CaHof1 = target: CaHof1
# Method in brief: as §1
# CaHse1 = target: CaHse1
# Method in brief: as §1
# CaLsb1 = target: CaLsb1
# Method in brief: as §1
# CaLsb4 = target: CaLsb4
# Method in brief: as §1
# CaMyo5 = target: CaMyo5
# Method in brief: as §1
# CaNbp2 = target: CaNbp2
# Method in brief: as §1
# CaRvs167 = target: CaRvs167
# Method in brief: as §1
# CaRvs167-3 = target: CaRvs167-3
# Method in brief: as §1
# CaSho1 = target: CaSho1
# Method in brief: as §1
# CaSla1-D1-D2 = target: CaSla1-D1-D2
# Method in brief: as §1
# CaSla1-D3 = target: CaSla1-D3
# Method in brief: as §1
# ScAbp1 = target: ScAbp1
# Method in brief: as §1
# ScBbc1 = target: ScBbc1
# Method in brief: as §1
# ScBem1-D1 = target: ScBem1-D1
# Method in brief: as §1
# ScBzz1-D1 = target: ScBzz1-D1
# Method in brief: as §1
# ScBzz1-D2 = target: ScBzz1-D2
# Method in brief: as §1
# ScCyk3 = target: ScCyk3
# Method in brief: as §1
# ScFus1 = target: ScFus1
# Method in brief: as §1
# ScHof1 = target: ScHof1
# Method in brief: as §1
# ScHse1 = target: ScHse1
# Method in brief: as §1
# ScLsb1 = target: ScLsb1
# Method in brief: as §1
# ScLsb2 = target: ScLsb2
# Method in brief: as §1
# ScLsb3 = target: ScLsb3
# Method in brief: as §1
# ScLsb4 = target: ScLsb4
# Method in brief: as §1
# ScMyo3 = target: ScMyo3
# Method in brief: as §1
# ScMyo5 = target: ScMyo5
# Method in brief: as §1
# ScNbp2 = target: ScNbp2
# Method in brief: as §1
# ScPex13 = target: ScPex13
# Method in brief: as §1
# ScRvs167 = target: ScRvs167
# Method in brief: as §1
# ScSho1 = target: ScSho1
# Method in brief: as §1
# ScSla1-D1-D2 = target: ScSla1-D1-D2
# Method in brief: as §1
# ScSla1-D3 = target: ScSla1-D3
# Method in brief: as §1
# SpAbp1-D1 = target: SpAbp1-D1
# Method in brief: as §1
# SpBbc1 = target: SpBbc1
# Method in brief: as §1
# SpBzz1-D1 = target: SpBzz1-D1
# Method in brief: as §1
# SpBzz1-D2 = target: SpBzz1-D2
# Method in brief: as §1
# SpCyk3 = target: SpCyk3
# Method in brief: as §1
# SpHof1 = target: SpHof1
# Method in brief: as §1
# SpHof1-2 = target: SpHof1-2
# Method in brief: as §1
# SpHof1-3 = target: SpHof1-3
# Method in brief: as §1
# SpHse1 = target: SpHse1
# Method in brief: as §1
# SpLsb1 = target: SpLsb1
# Method in brief: as §1
# SpLsb4 = target: SpLsb4
# Method in brief: as §1
# SpMyo1 = target: SpMyo1
# Method in brief: as §1
# SpNbp2 = target: SpNbp2
# Method in brief: as §1
# SpPex13 = target: SpPex13
# Method in brief: as §1
# SpRvs167 = target: SpRvs167
# Method in brief: as §1
# SpSla1-D1-D2 = target: SpSla1-D1-D2
# Method in brief: as §1
# SpSla1-D3 = target: SpSla1-D3
# Method in brief: as §1
binder,measurement,setting,value
B1,SPOT peptide array binding signal intensity,AgAbp1,7
same,SPOT peptide array binding signal intensity,AgBbc1,17
same,SPOT peptide array binding signal intensity,AgBem1-D1,77
same,SPOT peptide array binding signal intensity,AgBzz1-D1,15.5
same,SPOT peptide array binding signal intensity,AgBzz1-D2,32
same,SPOT peptide array binding signal intensity,AgCyk3,2
same,SPOT peptide array binding signal intensity,AgFus1,104
same,SPOT peptide array binding signal intensity,AgHof1,35.5
same,SPOT peptide array binding signal intensity,AgHse1,375
same,SPOT peptide array binding signal intensity,AgLsb1,1.5
same,SPOT peptide array binding signal intensity,AgLsb4,45.5
same,SPOT peptide array binding signal intensity,AgMyo5,0.25
same,SPOT peptide array binding signal intensity,AgNbp2,59
same,SPOT peptide array binding signal intensity,AgRvs167,3.33
same,SPOT peptide array binding signal intensity,AgSho1,13
same,SPOT peptide array binding signal intensity,AgSla1-D1-D2,≤ 0
same,SPOT peptide array binding signal intensity,AgSla1-D3,3
same,SPOT peptide array binding signal intensity,CaAbp1-D1,236
same,SPOT peptide array binding signal intensity,CaAbp1-D2,98.5
same,SPOT peptide array binding signal intensity,CaBbc1,175
same,SPOT peptide array binding signal intensity,CaBem1-D1,13
same,SPOT peptide array binding signal intensity,CaBzz1-D1,58
same,SPOT peptide array binding signal intensity,CaBzz1-D2,136
same,SPOT peptide array binding signal intensity,CaCyk3,48
same,SPOT peptide array binding signal intensity,CaFus1,368
same,SPOT peptide array binding signal intensity,CaHof1,0.25
same,SPOT peptide array binding signal intensity,CaHse1,12.2
same,SPOT peptide array binding signal intensity,CaLsb1,0.5
same,SPOT peptide array binding signal intensity,CaLsb4,64
same,SPOT peptide array binding signal intensity,CaMyo5,3.5
same,SPOT peptide array binding signal intensity,CaNbp2,297
same,SPOT peptide array binding signal intensity,CaRvs167,5.17
same,SPOT peptide array binding signal intensity,CaRvs167-3,1.25
same,SPOT peptide array binding signal intensity,CaSho1,83
same,SPOT peptide array binding signal intensity,CaSla1-D1-D2,15
same,SPOT peptide array binding signal intensity,CaSla1-D3,≤ 0
same,SPOT peptide array binding signal intensity,ScAbp1,11
same,SPOT peptide array binding signal intensity,ScBbc1,20.2
same,SPOT peptide array binding signal intensity,ScBem1-D1,7
same,SPOT peptide array binding signal intensity,ScBzz1-D1,25.5
same,SPOT peptide array binding signal intensity,ScBzz1-D2,12.5
same,SPOT peptide array binding signal intensity,ScCyk3,37
same,SPOT peptide array binding signal intensity,ScFus1,98
same,SPOT peptide array binding signal intensity,ScHof1,0.5
same,SPOT peptide array binding signal intensity,ScHse1,679
same,SPOT peptide array binding signal intensity,ScLsb1,1.75
same,SPOT peptide array binding signal intensity,ScLsb2,2
same,SPOT peptide array binding signal intensity,ScLsb3,243
same,SPOT peptide array binding signal intensity,ScLsb4,9
same,SPOT peptide array binding signal intensity,ScMyo3,7
same,SPOT peptide array binding signal intensity,ScMyo5,6.25
same,SPOT peptide array binding signal intensity,ScNbp2,142
same,SPOT peptide array binding signal intensity,ScPex13,4.5
same,SPOT peptide array binding signal intensity,ScRvs167,39.7
same,SPOT peptide array binding signal intensity,ScSho1,284
same,SPOT peptide array binding signal intensity,ScSla1-D1-D2,193
same,SPOT peptide array binding signal intensity,ScSla1-D3,57.2
same,SPOT peptide array binding signal intensity,SpAbp1-D1,85
same,SPOT peptide array binding signal intensity,SpBbc1,0.25
same,SPOT peptide array binding signal intensity,SpBzz1-D1,171
same,SPOT peptide array binding signal intensity,SpBzz1-D2,0.5
same,SPOT peptide array binding signal intensity,SpCyk3,1.5
same,SPOT peptide array binding signal intensity,SpHof1,26.8
same,SPOT peptide array binding signal intensity,SpHof1-2,2.25
same,SPOT peptide array binding signal intensity,SpHof1-3,340
same,SPOT peptide array binding signal intensity,SpHse1,293
same,SPOT peptide array binding signal intensity,SpLsb1,2
same,SPOT peptide array binding signal intensity,SpLsb4,25.5
same,SPOT peptide array binding signal intensity,SpMyo1,3
same,SPOT peptide array binding signal intensity,SpNbp2,115
same,SPOT peptide array binding signal intensity,SpPex13,≤ 0
same,SPOT peptide array binding signal intensity,SpRvs167,18.8
same,SPOT peptide array binding signal intensity,SpSla1-D1-D2,≤ 0
same,SPOT peptide array binding signal intensity,SpSla1-D3,1
B2,SPOT peptide array binding signal intensity,CaNbp2,≤ 0
same,SPOT peptide array binding signal intensity,CaRvs167,340
same,SPOT peptide array binding signal intensity,CaRvs167-3,6.25
same,SPOT peptide array binding signal intensity,CaSho1,≤ 0
same,SPOT peptide array binding signal intensity,CaSla1-D1-D2,≤ 0
same,SPOT peptide array binding signal intensity,CaSla1-D3,≤ 0
same,SPOT peptide array binding signal intensity,ScAbp1,6
same,SPOT peptide array binding signal intensity,ScBbc1,≤ 0
same,SPOT peptide array binding signal intensity,ScBem1-D1,≤ 0
same,SPOT peptide array binding signal intensity,ScBzz1-D1,9
same,SPOT peptide array binding signal intensity,ScBzz1-D2,10
same,SPOT peptide array binding signal intensity,ScCyk3,1
same,SPOT peptide array binding signal intensity,ScFus1,≤ 0
same,SPOT peptide array binding signal intensity,ScHof1,4.25
same,SPOT peptide array binding signal intensity,ScHse1,≤ 0
same,SPOT peptide array binding signal intensity,ScLsb1,283
same,SPOT peptide array binding signal intensity,ScLsb2,12.5
same,SPOT peptide array binding signal intensity,ScLsb3,7150
same,SPOT peptide array binding signal intensity,ScLsb4,3370
same,SPOT peptide array binding signal intensity,ScMyo3,≤ 0
same,SPOT peptide array binding signal intensity,ScMyo5,≤ 0
same,SPOT peptide array binding signal intensity,ScNbp2,≤ 0
same,SPOT peptide array binding signal intensity,ScPex13,128
same,SPOT peptide array binding signal intensity,ScRvs167,1500
same,SPOT peptide array binding signal intensity,ScSho1,≤ 0
same,SPOT peptide array binding signal intensity,ScSla1-D1-D2,7
same,SPOT peptide array binding signal intensity,ScSla1-D3,0.75
same,SPOT peptide array binding signal intensity,SpAbp1-D1,≤ 0
same,SPOT peptide array binding signal intensity,SpBbc1,≤ 0
same,SPOT peptide array binding signal intensity,SpBzz1-D1,≤ 0
same,SPOT peptide array binding signal intensity,SpBzz1-D2,≤ 0
same,SPOT peptide array binding signal intensity,SpCyk3,1
same,SPOT peptide array binding signal intensity,SpHof1,0.5
same,SPOT peptide array binding signal intensity,SpHof1-2,3.5
same,SPOT peptide array binding signal intensity,SpHof1-3,1
same,SPOT peptide array binding signal intensity,SpHse1,0.5
same,SPOT peptide array binding signal intensity,SpLsb1,4.25
same,SPOT peptide array binding signal intensity,SpLsb4,6420
same,SPOT peptide array binding signal intensity,SpMyo1,≤ 0
same,SPOT peptide array binding signal intensity,SpNbp2,≤ 0
same,SPOT peptide array binding signal intensity,SpPex13,0.5
same,SPOT peptide array binding signal intensity,SpRvs167,2390
same,SPOT peptide array binding signal intensity,SpSla1-D1-D2,2
same,SPOT peptide array binding signal intensity,SpSla1-D3,1
